The list is not random: actives were taken first. Their share in the collection is about 21%.
Pf growth 96h: inhibits malaria parasite growth, 96 h; Potency, µM (highest dose often 28.7 µM), for inactives: at the top dose activity change, negative = inhibition, hits mostly inhibitors; 6.9% of 320,000 active; AID 504834; P. falciparum luciferase reporter growth, 96 h; further: potency means the concentration at half of the fitted maximal effect; on the % scale 0 is the no-effect control and ±100 the full control effect
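Luminescence readout: decreased luciferase signal marks inhibited growth of reporter-expressing P. falciparum in infected red cells (2% hematocrit, 0.05% parasitemia final), exposed to compound two generations (96 h, 37 C, 5% CO2).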
CHX counter: counter-screen hit for Shiga toxin inhibitors, cycloheximide; cell reporter, cycloheximide protein synthesis inhibition counterscreen; max response, %; 12% of 300,000 active; in the data active means max response mostly above about 13%, no sharp cut-off; inactive means mostly below about 14%; further: read at 38.3 µM for the half of the compounds with a filed dose; 0% is about no effect
NS1 inh: blocks influenza NS1 protein function. 0.4% of 270,000 active. Potency, µM (doses to about 46.1 µM), for inactives: at the highest dose activity, positive = more growth. AID 2326; calls by dose curve; further: potency means the concentration at half of the fitted maximal effect; actives are rising curves; nearly all actives have a fitted effect of over 50% in size
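In this qHTS, NS1 from influenza A is expressed in budding yeast, where it slows growth. Cells are switched from glucose to 2% galactose medium (pH 6.0, -URA), treated with compound, and growth recovery is read at OD600.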
Pf growth 48h: inhibits P. falciparum growth in the first generation, 48 h; P. falciparum luciferase growth in erythrocytes, 48 h; Potency, µM (series often up to 28.7 µM), without a hit: at the highest dose activity change, negative = inhibition, usual class: inhibitors; 5.9% of 310,000 active; further: potency means the concentration at half of the fitted maximal effect; on the % scale 0 is the no-effect control and ±100 the full control effect
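Here the parasites carry a stable luciferase gene and grow inside erythrocytes in Albumax-based RPMI medium with compound for one erythrocytic cycle. Activity is scored as loss of luminescent signal.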
Shiga inhibitor: Shiga toxin inhibition; Vero cells, Shiga toxin protein synthesis inhibition reporter; inhibition, % at 38.7 µM; 9.2% of 290,000 active; in the data active means inhibition mostly above about 28%, no sharp cut-off; inactive means mostly below about 43%; further: 0% is about no effect
Starred values were filed as active, the others as inactive; ? = inconclusive; / = no result given. Unless noted, the call rests on the fitted dose curve; in most records, active means well fitted inhibition curve with a large enough effect; inconclusive means small, poorly fitted or top-dose-only effect, or another doubt; inactive means no such curve, though single readings can be large or run the other way.

SMILES	Pf growth 96h	CHX counter	NS1 inh	Pf growth 48h	Shiga inhibitor
CCCOc1ccc(/C=N/NC(=O)c2ccc3c(c2)OCO3)c(OCCC)c1	?	1	10%	5.9µM*	24
O=C(COC(=O)CNC(=O)c1ccccc1)Nc1ccc(Cl)cc1C(F)(F)F	20%	-3	-9%	7%	-2
Cc1cc(NC(=O)c2ccccc2F)ncc1NC(=O)c1cccs1	1%	21*	-6%	34%	54
CC1CN(C(=S)SCCN2Cc3ccccc3C2=O)CC(C)O1 (configuration not stated)	22%	6	11%	1%	9
Cc1ccc(Nc2nc(N)nc(CN3CCN(c4ccccc4F)CC3)n2)cc1	6.6µM*	12	?	?	-2
COc1ccc(Nc2nc(-c3ccccc3)nc3ccccc23)cc1S(=O)(=O)N1CCOCC1	13µM*	1	?	?	-2
Cc1noc(/C=C/N(C)C)c1S(=O)(=O)N(C)Cc1ccc(F)cc1	?	-4	?	27%	18
COc1ccc(NC(=O)CSC2=C(C#N)C(c3ccco3)C3=C(CCCC3=O)N2)c(OC)c1 (configuration not stated)	/	14	5%	/	-13
CC(NC(=O)COc1ccc(/C=N/NC(=O)CO)cc1)c1ccccc1 (configuration not stated)	133%	-2	-3%	-12%	-6
CCN(CC(=O)Nc1cccc(S(=O)(=O)N(C)c2ccccc2)c1)Cc1ccccc1	10µM*	/	/	?	/
CCC(C)NC(=O)c1oc2ccc(S(=O)(=O)N3CCC4(CC3)OCCO4)cc2c1C (configuration not stated)	?	-3	-1%	?	4
COc1cccc(C(=O)N2N=C(c3ccccn3)CC2(O)C(F)(F)F)c1 (configuration not stated)	?	14	-1%	?	9
COC(=O)[C@@H]1[C@@H]2C[C@H]3c4[nH]c5ccccc5c4CCN3C[C@@H]2CC[C@@H]1OS(=O)(=O)O	/	/	-6%	/	/
COc1ccc(C(=O)NCc2ccncc2)cc1S(=O)(=O)N1CCOCC1	?	/	/	-12%	/
COC(=O)[C@H](Cc1ccccc1)NC(=O)N1CCN(c2ccccc2)CC1	2%	2	-2%	-12%	15
Cc1cc(NC(=O)CSc2nc3c(cc2C#N)CCCC3)no1	243%	38*	0%	247%	49*
COc1ccc(-n2c(SCC(=O)Nc3ccc([N+](=O)[O-])cc3OC)nc3ccccc32)cc1	-1%	9	-5%	?	-4
CN(C)c1nnnn1-c1ccccc1Oc1ncc(C(F)(F)F)cc1Cl	?	-7	/	?	-10
CC(C)(C)SCCNC(=O)CN(c1ccccc1)S(=O)(=O)c1ccc(F)cc1	-9%	1	8%	?	2
CCOC(=O)C1(Cc2ccccc2C)CCCN(C(=O)c2ccccn2)C1 (configuration not stated)	?	40*	2%	-4%	71*
O=C(CSc1nc2ccccc2n1S(=O)(=O)c1ccccc1)N1CCCC1	?	13*	1%	55%	48*
COc1cccc(CNC(=O)c2cc3oc4ccccc4c3n2C)c1OC	9.3µM*	8	-12%	/	23
C=CCN1C(=O)N/C(=C/c2ccccc2OCC(=O)Nc2ccc(F)cc2)C1=O	?	-4	18%	?	-14
O=C(CSc1nc2ccccc2o1)N1CCOCC1	61%	27*	2%	17%	42*
COCCNC(=O)COC(=O)c1ccc(OCC(=O)Nc2ccccc2OC)c(OC)c1	14%	-4	1%	207%	18
SMILES	Pf growth 96h	CHX counter	NS1 inh	Pf growth 48h	Shiga inhibitor
COc1cccc(C(=O)N/N=C(\C)c2ccc(NC(=O)Cc3ccccc3)cc2)c1OC	?	18*	4%	?	27
NC(=O)CC(NC(=O)Cc1ccc(Br)cc1)c1ccc(N2CCc3ccccc3C2)c([N+](=O)[O-])c1 (configuration not stated)	?	-1	28%	?	-6
O=C(O)c1cccc(CSc2ncn[nH]2)c1	100%	7.6*	3%	47%	24
Cc1ccc(O)c(C2=NNC(O)(C(F)(F)F)C2)c1 (configuration not stated)	/	8	-12%	13µM*	-9
O=C(O)CC12CC3CC(C1)CC(n1cncn1)(C3)C2	?	-1	/	3%	-21
CCN1C(=O)/C(=C\c2nc3ccccc3c(=O)n2-c2ccccc2)c2ccccc21	-2%	-3	-12%	10µM*	-11
COc1cccc(-c2csc(N3CCN(CC(=O)Nc4ccc5c(c4)OCO5)CC3)n2)c1	?	-4	?	?	-3
CSc1ccc(CN(C)Cc2nc3cc(C(F)(F)F)ccc3c(=O)[nH]2)cc1	?	-3	/	-11%	1
O=C(/C=C/c1ccco1)Nc1cccnc1Cl	101%	46*	1%	186%	157*
CSCCNC(=O)c1ccc(OC2CCN(S(=O)(=O)N(C)C)CC2)cc1	0%	1	4%	-2%	/
Cc1cc(C(=O)c2ccc(C(C)(C)C)cc2)c(NC(=O)CCl)s1	40%	-2	-31%	-12%	-3
O=C(CN1CCCCC1)Nc1cccc(Oc2ccccc2)c1	?	20	-2%	/	-3
O=S(=O)(c1ccc2ccccc2c1)N1CCN(S(=O)(=O)c2c(F)cccc2F)CC1	/	-5	/	/	-10
CCS(=O)(=O)c1ccc2c(c1)N(S(=O)(=O)c1ccc(OC)cc1)CC(C(=O)O)O2 (configuration not stated)	-6%	5	11%	30%	-8
CC(OC(=O)Cc1ccc(Br)cc1)C(=O)NC1CCCCC1C (configuration not stated)	10%	6	-7%	3%	-36
COc1cc(C2=NOC(C(=O)Nc3ccc4c(c3)OCO4)C2)cc(OC)c1OC (configuration not stated)	13%	18*	-12%	2.9µM*	25
CN(CC(=O)Nc1ccccc1Cl)C(=O)COC(=O)/C=C/c1cccc(C(F)(F)F)c1	-26%	/	/	?	/
Cc1cccc(Cn2c(-c3ccc[nH]c3=O)nc3ccccc32)c1	5%	2	-1%	12%	3
CCOCC(=O)Nc1nnc(C2CCCCC2)s1	-1%	36*	-42%	100%	46*
Cc1cc(Cl)c(S(=O)(=O)N/N=C/c2ccc3c(c2)OCO3)c(Cl)c1	108%	41*	-196%	57%	54*
COc1ccc(/C=C/CN2CCN(CC(C)C)C(CCO)C2)cc1 (configuration not stated)	4.1µM*	13	1%	?	23
CCCOc1cccc(-c2nnc(NC(=O)c3ccco3)s2)c1	?	15	0%	0%	18
CCc1ccc(NC(=S)Nc2ccc3cn[nH]c3c2)cc1	5%	14	-3%	31%	50*
CCCCOc1ccc(C(=O)Nc2ccc(N3CCN(C(=O)C(C)C)CC3)cc2)cc1	/	-4	2%	9.3µM*	-6
O=C(c1cc2nc(-c3cccs3)cc(C(F)(F)F)n2n1)N1CCCc2ccccc21	?	20*	-2%	?	26
CCn1c(=O)c2ccccc2n(CC(=O)NCCC2=CCCCC2)c1=O	6%	-3	12%	?	-14

Screens (PubChem)
